From PubChem BioAssay AID1159580 (chemical genetic matrix, 2015)
Among all 5,500 compounds or so, about 2,000 (36%) were called active. Inconclusive results (about 18%) are left out. Rule as the data show it: active = normalized growth mostly below about 0.91 (no sharp cut-off); inconclusive = no clear call, values can overlap the other calls; inactive = mostly above about 0.92. Some of the results follow.

Experiment: chemical genetic growth profiling, strain panel (AID 1159580);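 also: tested at 20 µM; growth read once vehicle control cultures reached saturation at 30 °C; 1 = growth at the plate median or of vehicle wells; lower values mean less growth of the strain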
Conditions: S. cerevisiae deletion strains, growth OD
[1] = locus YAL013W, strain DEP1, stronger effect = lower value
[2] = locus YBR229C, strain ROT2, stronger effect = lower value
[3] = locus YDL101C, strain DUN1, stronger effect = lower value
[4] = locus YGR078C, strain PAC10, stronger effect = lower value
[5] = locus YJL187C, strain SWE1, stronger effect = lower value
[6] = locus YJR043C, strain POL32, stronger effect = lower value
[7] = locus YJR075W, strain HOC1, stronger effect = lower value
[8] = locus YKL190W, strain CNB1, stronger effect = lower value
[9] = locus YLR039C, strain RIC1, stronger effect = lower value
[10] = locus YLR262C, strain YPT6, stronger effect = lower value
[11] = locus YMR263W, strain SAP30, stronger effect = lower value
[12] = locus YNL153C, strain GIM3, stronger effect = lower value
[13] = locus YNL322C, strain KRE1, stronger effect = lower value
[14] = locus YPL055C, strain LGE1, stronger effect = lower value
[15] = locus YPL241C, strain CIN2, stronger effect = lower value

Measured: normalized growth

CC1(C)C(O)CC(=O)C2(C)C1CC(O)C1(C)C2CCC2(C)C(c3ccoc3)OC(=O)C3OC321 (stereo unspecified)
inactive: [1] 1 | locus YAL021C, strain ccr4, stronger effect = lower value 0.99 | locus YAL026C, strain drs2, stronger effect = lower value 1.02 | locus YAL030W, strain snc1, stronger effect = lower value 1 | locus YBL061C, strain skt5, stronger effect = lower value 1 | locus YBR009C, strain hhf1, stronger effect = lower value 0.999 | locus YBR021W, strain FUR4, stronger effect = lower value 0.931 | locus YBR023C, strain chs3, stronger effect = lower value 0.99 | locus YBR171W, strain sec66, stronger effect = lower value 0.995 | [2] 1 | locus YBR231C, strain swc5, stronger effect = lower value 0.999 | locus YBR279W, strain paf1, stronger effect = lower value 0.997 | locus YCL011C, strain gbp2, stronger effect = lower value 1 | locus YCL016C, strain dcc1, stronger effect = lower value 1.01 | locus YCL029C, strain bik1, stronger effect = lower value 1 | locus YCL061C, strain MRC1, stronger effect = lower value 0.993 | locus YCL069W, strain vba3, stronger effect = lower value 1.03 | locus YCR088W, strain abp1, stronger effect = lower value 0.989 | locus YDL005C, strain med2, stronger effect = lower value 0.99 | locus YDL035C, strain GPR1, stronger effect = lower value 0.989 | locus YDL040C, strain nat1, stronger effect = lower value 0.997 | locus YDL074C, strain BRE1, stronger effect = lower value 0.976 | [3] 1.01 | locus YDL185W, strain tfp1, stronger effect = lower value 1.02 | locus YDL192W, strain arf1, stronger effect = lower value 0.988 | locus YDR001C, strain nth1, stronger effect = lower value 0.999 | locus YDR069C, strain doa4, stronger effect = lower value 1 | locus YDR101C, strain arx1, stronger effect = lower value 1 | locus YDR137W, strain rgp1, stronger effect = lower value 0.997 | locus YDR159W, strain sac3, stronger effect = lower value 0.973 | locus YDR162C, strain NBP2, stronger effect = lower value 1 | locus YDR195W, strain ref2 0.939 | locus YDR297W, strain sur2, stronger effect = lower value 0.985 | locus YDR318W, strain mcm21, stronger effect = lower value 1 | locus YDR334W, strain swr1, stronger effect = lower value 0.998 | locus YDR335W, strain msn5, stronger effect = lower value 1 | locus YDR388W, stronger effect = lower value 1.01 | locus YDR392W, strain spt3, stronger effect = lower value 0.989 | locus YDR502C, strain sam2, stronger effect = lower value 1.02 | locus YEL003W, strain gim4, stronger effect = lower value 0.997 | locus YEL037C, strain rad23, stronger effect = lower value 1.02 | locus YEL061C, strain CIN8 (second series), stronger effect = lower value 0.995 | locus YER015W, strain faa2, stronger effect = lower value 1 | locus YER016W, strain bim1, stronger effect = lower value 1 | locus YER110C, stronger effect = lower value 1.01 | locus YER111C, strain swi4, stronger effect = lower value 0.99 | locus YER155C, strain BEM2 (second series), stronger effect = lower value 0.998 | locus YER155C, strain BEM2, stronger effect = lower value 1 | locus YER167W, strain BCK2, stronger effect = lower value 0.998 | locus YFR010W, strain ubp6, stronger effect = lower value 1.01 | locus YGL078C, strain dbp3, stronger effect = lower value 1.03 | locus YGL086W, strain mad1, stronger effect = lower value 1 | locus YGL167C, strain pmr1, stronger effect = lower value 1.01 | locus YGL173C, strain kem1, stronger effect = lower value 0.994 | locus YGL227W, strain vid30, stronger effect = lower value 0.986 | locus YGL240W, strain doc1, stronger effect = lower value 0.973 | locus YGL248W, strain PDE1, stronger effect = lower value 1 | locus YGL253W, strain hxk2, stronger effect = lower value 1 | [4] 1.01 | locus YGR135W, strain pre9, stronger effect = lower value 1.03 | locus YGR229C, strain SMI1, stronger effect = lower value 1.12 | locus YGR252W, strain gcn5, stronger effect = lower value 0.986 | locus YHR013C, strain ard1, stronger effect = lower value 0.996 | locus YHR027C, strain rpn1, stronger effect = lower value 0.987 | locus YHR079C, strain IRE1 (second series), stronger effect = lower value 1.01 | locus YHR094C, strain hxt1, stronger effect = lower value 1.01 | locus YHR129C, strain ARP1, stronger effect = lower value 0.999 | locus YHR142W, strain chs7, stronger effect = lower value 1.02 | locus YHR200W, strain rpn10, stronger effect = lower value 1 | locus YIL066C, strain RNR3, stronger effect = lower value 0.995 | locus YIL073C, strain SPO22, stronger effect = lower value 1.05 | locus YIL125W, strain kgd1, stronger effect = lower value 1 | locus YIR030C, strain dcg1, stronger effect = lower value 1.01 | locus YJL092W, strain hpr5, stronger effect = lower value 1.01 | locus YJL095W, strain BCK1 (second series), stronger effect = lower value 1.02 | locus YJL095W, strain BCK1, stronger effect = lower value 1.01 | locus YJL115W, strain asf1, stronger effect = lower value 0.993 | locus YJL129C, strain trk1, stronger effect = lower value 0.978 | locus YJL134W, strain LCB3, stronger effect = lower value 1.01 | locus YJL154C, strain vps35, stronger effect = lower value 1 | locus YJL164C, strain tpk1, stronger effect = lower value 1.02 | locus YJL166W, strain qcr8, stronger effect = lower value 0.994 | locus YJL168C, strain set2, stronger effect = lower value 1.01 | locus YJL187C, strain SWE1 (second series), stronger effect = lower value 1.02 | [5] 0.996 | [6] 0.987 | [7] 0.997 | locus YKL009W, strain mrt4, stronger effect = lower value 0.977 | locus YKL068W, stronger effect = lower value 1.01 | locus YKL085W, strain MDH1 (second series), stronger effect = lower value 1 | locus YKL085W, strain MDH1, stronger effect = lower value 1 | locus YKL160W, strain elf1, stronger effect = lower value 1.01 | [8] 1 | locus YKR001C, strain vps1, stronger effect = lower value 0.993 | locus YKR026C, strain gcn3, stronger effect = lower value 0.992 | locus YKR091W, strain srl3, stronger effect = lower value 1 | locus YLL001W, strain dnm1, stronger effect = lower value 1.01 | locus YLL026W, stronger effect = lower value 0.997 | locus YLL041C, strain sdh2, stronger effect = lower value 0.997 | locus YLR027C, strain aat2, stronger effect = lower value 0.984 | [9] 0.95 | locus YLR058C, strain SHM2, stronger effect = lower value 1.01 | locus YLR102C, strain apc9, stronger effect = lower value 1.02 | locus YLR221C, strain rsa3, stronger effect = lower value 0.991 | locus YLR258W, strain gsy2, stronger effect = lower value 1.01 | locus YLR262C, strain YPT6 (second series), stronger effect = lower value 0.998 | [10] 1 | locus YLR268W, strain sec22, stronger effect = lower value 1.01 | locus YLR320W, strain mms22, stronger effect = lower value 1 | locus YLR342W, strain FKS1, stronger effect = lower value 0.984 | locus YLR357W, strain rsc2, stronger effect = lower value 0.99 | locus YLR370C, strain arc18, stronger effect = lower value 1.01 | locus YLR371W, strain rom2, stronger effect = lower value 0.984 | locus YLR384C, strain iki3, stronger effect = lower value 0.999 | locus YLR418C, strain cdc73, stronger effect = lower value 1 | locus YML016C, strain PPZ1, stronger effect = lower value 0.999 | locus YML032C, strain rad52, stronger effect = lower value 1 | locus YML120C, strain ndi1, stronger effect = lower value 1.01 | locus YML124C, strain tub3, stronger effect = lower value 1.01 | locus YMR058W, strain fet3, stronger effect = lower value 1.01 | locus YMR078C, strain ctf18, stronger effect = lower value 1.01 | locus YMR125W, strain sto1, stronger effect = lower value 0.992 | locus YMR129W, stronger effect = lower value 1.01 | locus YMR205C, strain PFK2, stronger effect = lower value 0.982 | locus YMR223W, strain ubp8, stronger effect = lower value 1.01 | locus YMR231W, strain pep5, stronger effect = lower value 1 | [11] 1.02 | locus YMR307W, strain GAS1, stronger effect = lower value 0.975 | locus YNL067W, strain RPL9B, stronger effect = lower value 1.04 | locus YNL071W, strain lat1, stronger effect = lower value 0.996 | locus YNL128W, strain TEP1, stronger effect = lower value 1.02 | [12] 1.03 | locus YNL209W, strain ssb2, stronger effect = lower value 0.995 | locus YNL233W, strain BNI4, stronger effect = lower value 1 | locus YNL248C, strain rpa49, stronger effect = lower value 0.99 | locus YNL250W, strain rad50, stronger effect = lower value 1.02 | locus YNL271C, strain bni1, stronger effect = lower value 1.01 | locus YNL298W, strain CLA4, stronger effect = lower value 1.02 | locus YNL307C, strain MCK1, stronger effect = lower value 1.01 | locus YNL322C, strain KRE1 (second series), stronger effect = lower value 0.998 | [13] 1.01 | locus YNR049C, strain mso1, stronger effect = lower value 0.997 | locus YNR052C, strain pop2, stronger effect = lower value 1.02 | locus YOL012C, strain htz1 0.761 | locus YOL147C, strain pex11, stronger effect = lower value 1.01 | locus YOR001W, strain rrp6, stronger effect = lower value 0.984 | locus YOR061W, strain CKA2, stronger effect = lower value 1.01 | locus YOR069W, strain VPS5, stronger effect = lower value 1.01 | locus YOR070C, strain gyp1, stronger effect = lower value 0.993 | locus YOR080W, strain dia2, stronger effect = lower value 0.997 | locus YOR083W, strain WHI5, stronger effect = lower value 1.01 | locus YOR106W, strain vam3, stronger effect = lower value 1.02 | locus YOR136W, strain idh2, stronger effect = lower value 1.01 | locus YOR144C, strain elg1, stronger effect = lower value 1.01 | locus YOR184W, strain ser1, stronger effect = lower value 1.01 | locus YOR265W, strain rbl2, stronger effect = lower value 1.01 | locus YOR270C, strain vph1, stronger effect = lower value 1.03 | locus YOR290C, strain snf2, stronger effect = lower value 1.02 | locus YOR316C, strain cot1, stronger effect = lower value 1.01 | locus YPL051W, strain arl3, stronger effect = lower value 1.01 | [14] 0.989 | locus YPL078C, strain atp4, stronger effect = lower value 1.01 | locus YPL106C, strain sse1, stronger effect = lower value 0.988 | locus YPL240C, strain hsp82, stronger effect = lower value 1.01 | [15] 1.01 | locus YPR119W, strain clb2, stronger effect = lower value 1 | locus YPR141C, strain kar3, stronger effect = lower value 1.01 | locus YPR163C, strain tif3, stronger effect = lower value 1.01 | locus YPR167C, strain met16, stronger effect = lower value 1.01 | strain wtn01, stronger effect = lower value 0.997

CN1c2ccccc2C(=O)/C(=N/Nc2ccccc2F)S1(=O)=O
inactive: [1] 1 | [2] 1.02 | [3] 1.02 | locus YDR150W, strain NUM1, stronger effect = lower value 1.04 | locus YEL061C, strain CIN8, stronger effect = lower value 1.01 | [4] 1.02 | locus YHR030C, strain SLT2, stronger effect = lower value 0.991 | locus YHR087W, strain rtc3, stronger effect = lower value 1.01 | [5] 0.997 | [6] 1.01 | [7] 1.02 | [8] 1 | [9] 0.999 | locus YLR058C, strain SHM2 (second series), stronger effect = lower value 1.02 | locus YLR085C, strain ARP6, stronger effect = lower value 0.965 | [10] 1.01 | locus YML094W, strain GIM5, stronger effect = lower value 0.995 | locus YMR219W, strain ESC1, stronger effect = lower value 1.01 | [11] 1.01 | [12] 1.02 | locus YNL298W, strain CLA4 (second series), stronger effect = lower value 0.995 | [13] 1.01 | locus YNR030W, strain Alg12, stronger effect = lower value 0.997 | [14] 1.03 | [15] 0.993 | locus YPR135W, strain CTF4, stronger effect = lower value 1.06
